Measurements taken from publication PMC7862700, “An all-to-all approach to the identification of sequence-specific readers for epigenetic DNA modifications on cytosine”.

Key:
Experiment in all cases: DAPPL (digital affinity profiling via proximity ligation, sequencing); 10 mM Tris-HCl pH 7.5, 50 mM NaCl, 1 mM DTT, 4% glycerol, room temperature, 30 min; GST-TFs on glutathione beads, 16-mer random dsDNA library, 0.1% formaldehyde crosslink after washing; high values mean tight binding
[1] = target: T1, FEV (Homo sapiens, UniProt Q99581 1-238); conditions: protein: recombinant; tags: N-terminal GST; dsDNA, one strand shown
T1 sequence: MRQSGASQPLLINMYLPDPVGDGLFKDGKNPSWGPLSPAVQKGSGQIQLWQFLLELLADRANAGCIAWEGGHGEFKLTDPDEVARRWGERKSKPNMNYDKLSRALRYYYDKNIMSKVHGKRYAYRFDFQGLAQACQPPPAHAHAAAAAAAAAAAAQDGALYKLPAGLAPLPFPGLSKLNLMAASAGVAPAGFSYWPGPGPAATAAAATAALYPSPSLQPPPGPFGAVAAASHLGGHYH
Summary of the method: (§1)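 Human transcription factors fused to GST were expressed in yeast, captured on glutathione beads, given DNA barcodes and pooled with a GST-only negative control. Pools were incubated with 200 nmole of a 16-mer random double-stranded DNA library in Tris/NaCl/DTT/glycerol buffer at room temperature for 30 min. They were then washed, crosslinked with 0.1% formaldehyde, proximity-ligated (BsaI/T4 ligase, 1 h, 37 °C), PCR-amplified and sequenced on an Illumina NextSeq500. Binding signal is each 6-mer's read frequency for a factor divided by its frequency for the GST control.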

[2] = target: ETV5 (Homo sapiens, UniProt P41161 1-510); conditions: protein: recombinant; tags: N-terminal GST; dsDNA, one strand shown
Summary of the method: as §1

[3] = target: HSF1 (Homo sapiens, UniProt Q00613 1-529); conditions: protein: recombinant; tags: N-terminal GST; chain copies: 3; dsDNA, one strand shown
Summary of the method: as §1

[4] = target: T2, SPIC (Homo sapiens, UniProt Q8N5J4 1-248); conditions: protein: recombinant; tags: N-terminal GST; dsDNA, one strand shown
T2 sequence: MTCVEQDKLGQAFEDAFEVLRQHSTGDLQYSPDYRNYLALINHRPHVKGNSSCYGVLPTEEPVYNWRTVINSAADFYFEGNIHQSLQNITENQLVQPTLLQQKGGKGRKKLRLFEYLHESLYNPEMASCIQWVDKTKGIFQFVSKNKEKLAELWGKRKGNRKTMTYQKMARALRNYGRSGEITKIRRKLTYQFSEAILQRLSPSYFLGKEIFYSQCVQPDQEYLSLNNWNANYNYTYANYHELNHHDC
Summary of the method: as §1

[5] = target: ELF4 (Homo sapiens, UniProt Q99607 1-663); conditions: protein: recombinant; tags: N-terminal GST; dsDNA, one strand shown
Summary of the method: as §1

[6] = target: T3, ELK4 (Homo sapiens, UniProt P28324-2 1-405); conditions: protein: recombinant; tags: N-terminal GST; dsDNA, one strand shown
T3 sequence: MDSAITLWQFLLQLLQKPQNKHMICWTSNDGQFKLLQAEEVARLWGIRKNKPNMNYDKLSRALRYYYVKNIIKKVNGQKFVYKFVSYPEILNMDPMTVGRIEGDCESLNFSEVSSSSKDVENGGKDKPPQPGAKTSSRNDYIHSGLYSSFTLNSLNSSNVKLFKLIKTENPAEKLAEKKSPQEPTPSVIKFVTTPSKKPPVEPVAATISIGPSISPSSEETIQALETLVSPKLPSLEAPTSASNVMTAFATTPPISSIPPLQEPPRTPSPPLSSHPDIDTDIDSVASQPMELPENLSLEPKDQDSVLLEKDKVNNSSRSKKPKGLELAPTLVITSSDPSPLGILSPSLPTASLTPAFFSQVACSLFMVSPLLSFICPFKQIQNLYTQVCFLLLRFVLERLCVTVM
Summary of the method: as §1

[7] = target: T4, ETV2 (Homo sapiens, UniProt O00321 1-342); conditions: protein: recombinant; tags: N-terminal GST; dsDNA, one strand shown
T4 sequence: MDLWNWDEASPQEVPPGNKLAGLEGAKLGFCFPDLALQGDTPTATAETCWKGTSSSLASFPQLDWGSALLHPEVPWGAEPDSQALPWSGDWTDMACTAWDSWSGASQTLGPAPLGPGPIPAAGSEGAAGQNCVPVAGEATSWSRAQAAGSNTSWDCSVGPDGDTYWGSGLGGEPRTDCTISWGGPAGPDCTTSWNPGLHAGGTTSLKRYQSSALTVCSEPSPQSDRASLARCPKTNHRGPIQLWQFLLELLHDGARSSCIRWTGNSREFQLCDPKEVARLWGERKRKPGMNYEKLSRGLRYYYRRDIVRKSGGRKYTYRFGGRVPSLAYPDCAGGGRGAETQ
Summary of the method: as §1

[8] = target: T5, ELF3 (Homo sapiens, UniProt P78545 1-371); conditions: protein: recombinant; tags: N-terminal GST; dsDNA, one strand shown
T5 sequence: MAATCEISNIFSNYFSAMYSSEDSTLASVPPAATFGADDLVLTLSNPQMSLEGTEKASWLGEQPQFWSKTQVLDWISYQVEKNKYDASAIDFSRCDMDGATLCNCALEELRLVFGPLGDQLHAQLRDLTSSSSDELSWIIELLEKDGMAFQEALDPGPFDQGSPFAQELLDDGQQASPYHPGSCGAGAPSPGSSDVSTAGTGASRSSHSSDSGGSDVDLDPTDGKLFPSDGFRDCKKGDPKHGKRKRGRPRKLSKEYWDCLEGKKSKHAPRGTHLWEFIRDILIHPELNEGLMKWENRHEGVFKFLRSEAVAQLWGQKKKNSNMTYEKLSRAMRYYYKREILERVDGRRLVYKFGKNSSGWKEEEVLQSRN
Summary of the method: as §1

[9] = target: CRX (Homo sapiens, UniProt O43186 1-299); conditions: protein: recombinant; tags: N-terminal GST; dsDNA, one strand shown
Summary of the method: as §1

[10] = target: ETV1 (Homo sapiens, UniProt P50549 1-477); conditions: protein: recombinant; tags: N-terminal GST; dsDNA, one strand shown
Summary of the method: as §1

[11] = target: T6, ERF (Homo sapiens, UniProt P50548 1-548); conditions: protein: recombinant; tags: N-terminal GST; dsDNA, one strand shown
T6 sequence: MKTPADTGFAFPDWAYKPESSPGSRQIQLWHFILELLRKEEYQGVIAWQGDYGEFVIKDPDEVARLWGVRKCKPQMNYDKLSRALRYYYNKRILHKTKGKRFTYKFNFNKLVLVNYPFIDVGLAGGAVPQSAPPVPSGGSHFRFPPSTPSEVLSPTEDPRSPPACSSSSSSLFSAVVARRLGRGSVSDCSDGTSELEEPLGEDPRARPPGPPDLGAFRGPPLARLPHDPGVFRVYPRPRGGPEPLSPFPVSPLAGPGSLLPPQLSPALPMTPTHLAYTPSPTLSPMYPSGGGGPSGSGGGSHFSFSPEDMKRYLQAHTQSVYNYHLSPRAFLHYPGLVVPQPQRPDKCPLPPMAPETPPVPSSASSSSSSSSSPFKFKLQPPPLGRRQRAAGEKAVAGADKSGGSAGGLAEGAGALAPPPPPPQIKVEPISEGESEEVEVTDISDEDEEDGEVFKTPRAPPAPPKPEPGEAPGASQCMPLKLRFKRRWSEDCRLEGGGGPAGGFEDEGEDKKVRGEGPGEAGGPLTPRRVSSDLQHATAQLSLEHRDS
Summary of the method: as §1

[12] = target: T7, ETV3L (Homo sapiens, UniProt Q6ZN32 1-361); conditions: protein: recombinant; tags: N-terminal GST; dsDNA, one strand shown
T7 sequence: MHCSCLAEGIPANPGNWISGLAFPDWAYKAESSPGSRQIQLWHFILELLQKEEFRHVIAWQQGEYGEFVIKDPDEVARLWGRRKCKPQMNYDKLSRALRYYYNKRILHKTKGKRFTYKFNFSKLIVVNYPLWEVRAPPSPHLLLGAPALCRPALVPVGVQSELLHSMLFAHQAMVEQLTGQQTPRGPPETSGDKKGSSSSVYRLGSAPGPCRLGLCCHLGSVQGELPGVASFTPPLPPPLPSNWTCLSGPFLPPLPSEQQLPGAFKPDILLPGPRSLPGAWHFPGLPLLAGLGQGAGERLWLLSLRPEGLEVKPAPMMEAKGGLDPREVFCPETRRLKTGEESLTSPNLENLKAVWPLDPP
Summary of the method: as §1

[13] = target: T8, ETS2 (Homo sapiens, UniProt P15036 1-469); conditions: protein: recombinant; tags: N-terminal GST; dsDNA, one strand shown
T8 sequence: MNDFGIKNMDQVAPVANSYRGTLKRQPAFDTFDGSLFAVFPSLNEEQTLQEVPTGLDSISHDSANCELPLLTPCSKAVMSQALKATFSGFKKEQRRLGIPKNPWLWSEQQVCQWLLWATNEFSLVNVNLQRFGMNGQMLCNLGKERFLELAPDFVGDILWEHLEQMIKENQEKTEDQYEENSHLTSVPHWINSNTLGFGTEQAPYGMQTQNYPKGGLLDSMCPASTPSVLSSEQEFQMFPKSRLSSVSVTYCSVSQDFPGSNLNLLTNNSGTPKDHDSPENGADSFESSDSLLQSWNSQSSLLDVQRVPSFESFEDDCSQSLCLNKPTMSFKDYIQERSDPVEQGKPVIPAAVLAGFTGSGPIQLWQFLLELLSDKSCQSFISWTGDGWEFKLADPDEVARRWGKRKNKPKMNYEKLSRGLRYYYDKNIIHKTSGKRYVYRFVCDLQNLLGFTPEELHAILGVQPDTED
Summary of the method: as §1

[14] = target: T9, SPDEF (Homo sapiens, UniProt O95238 1-335); conditions: protein: recombinant; tags: N-terminal GST; dsDNA, one strand shown
T9 sequence: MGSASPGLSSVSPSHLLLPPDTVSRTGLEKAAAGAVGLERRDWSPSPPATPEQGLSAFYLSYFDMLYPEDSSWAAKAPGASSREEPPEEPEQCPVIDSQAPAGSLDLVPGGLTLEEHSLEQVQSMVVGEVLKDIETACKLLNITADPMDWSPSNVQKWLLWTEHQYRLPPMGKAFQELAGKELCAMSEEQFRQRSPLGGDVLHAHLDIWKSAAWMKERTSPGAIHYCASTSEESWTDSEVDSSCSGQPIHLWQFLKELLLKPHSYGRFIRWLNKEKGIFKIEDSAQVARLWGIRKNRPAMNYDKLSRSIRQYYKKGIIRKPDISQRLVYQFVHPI
Summary of the method: as §1

[15] = target: T10, ETV7 (Homo sapiens, UniProt Q9Y603 1-341); conditions: protein: recombinant; tags: N-terminal GST; dsDNA, one strand shown
T10 sequence: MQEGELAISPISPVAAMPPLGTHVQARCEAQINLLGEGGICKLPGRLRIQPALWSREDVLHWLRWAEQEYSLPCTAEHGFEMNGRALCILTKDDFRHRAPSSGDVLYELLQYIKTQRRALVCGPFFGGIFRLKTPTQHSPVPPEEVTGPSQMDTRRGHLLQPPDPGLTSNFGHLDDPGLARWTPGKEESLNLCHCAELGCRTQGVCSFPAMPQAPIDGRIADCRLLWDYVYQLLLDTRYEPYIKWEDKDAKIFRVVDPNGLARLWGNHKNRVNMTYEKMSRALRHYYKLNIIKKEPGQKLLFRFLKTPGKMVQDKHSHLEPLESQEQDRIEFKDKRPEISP
Summary of the method: as §1

[16] = target: T11, ELF5 (Homo sapiens, UniProt Q9UKW6-2 1-255); conditions: protein: recombinant; tags: N-terminal GST; dsDNA, one strand shown
T11 sequence: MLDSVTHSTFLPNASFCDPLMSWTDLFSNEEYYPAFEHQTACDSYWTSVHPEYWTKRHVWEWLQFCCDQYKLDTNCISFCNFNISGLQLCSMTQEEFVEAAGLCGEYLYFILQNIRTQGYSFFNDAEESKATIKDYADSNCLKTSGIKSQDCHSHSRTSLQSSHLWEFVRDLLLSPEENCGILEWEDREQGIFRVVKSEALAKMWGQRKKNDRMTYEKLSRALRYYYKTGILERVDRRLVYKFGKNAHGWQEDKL
Summary of the method: as §1

[17] = target: T12, ETV3 (Homo sapiens, UniProt P41162-2 1-143); conditions: protein: recombinant; tags: N-terminal GST; dsDNA, one strand shown
T12 sequence: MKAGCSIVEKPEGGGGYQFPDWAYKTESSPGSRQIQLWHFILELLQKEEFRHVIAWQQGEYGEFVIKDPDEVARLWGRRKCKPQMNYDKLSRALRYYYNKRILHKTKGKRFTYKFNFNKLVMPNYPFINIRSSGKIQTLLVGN
Summary of the method: as §1

[18] = target: ETV6 (Homo sapiens, UniProt P41212 1-452); conditions: protein: recombinant; tags: N-terminal GST; dsDNA, one strand shown
Summary of the method: as §1

Sequence of ETV5 (P41161 whole entry): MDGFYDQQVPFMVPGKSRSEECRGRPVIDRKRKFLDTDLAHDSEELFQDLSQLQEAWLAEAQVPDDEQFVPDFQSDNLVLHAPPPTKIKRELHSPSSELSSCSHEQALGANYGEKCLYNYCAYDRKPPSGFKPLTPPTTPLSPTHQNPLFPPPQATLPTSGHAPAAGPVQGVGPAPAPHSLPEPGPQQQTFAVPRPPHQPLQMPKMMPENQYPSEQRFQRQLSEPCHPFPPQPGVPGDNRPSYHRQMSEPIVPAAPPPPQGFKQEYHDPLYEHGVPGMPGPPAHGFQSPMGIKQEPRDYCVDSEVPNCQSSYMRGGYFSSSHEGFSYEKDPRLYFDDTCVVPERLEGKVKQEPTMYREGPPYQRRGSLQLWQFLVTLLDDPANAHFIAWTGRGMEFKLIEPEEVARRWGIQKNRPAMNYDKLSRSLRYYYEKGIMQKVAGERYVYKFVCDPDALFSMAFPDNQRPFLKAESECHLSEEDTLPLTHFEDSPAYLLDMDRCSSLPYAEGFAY
Sequence of ETV6 (P41212 whole entry): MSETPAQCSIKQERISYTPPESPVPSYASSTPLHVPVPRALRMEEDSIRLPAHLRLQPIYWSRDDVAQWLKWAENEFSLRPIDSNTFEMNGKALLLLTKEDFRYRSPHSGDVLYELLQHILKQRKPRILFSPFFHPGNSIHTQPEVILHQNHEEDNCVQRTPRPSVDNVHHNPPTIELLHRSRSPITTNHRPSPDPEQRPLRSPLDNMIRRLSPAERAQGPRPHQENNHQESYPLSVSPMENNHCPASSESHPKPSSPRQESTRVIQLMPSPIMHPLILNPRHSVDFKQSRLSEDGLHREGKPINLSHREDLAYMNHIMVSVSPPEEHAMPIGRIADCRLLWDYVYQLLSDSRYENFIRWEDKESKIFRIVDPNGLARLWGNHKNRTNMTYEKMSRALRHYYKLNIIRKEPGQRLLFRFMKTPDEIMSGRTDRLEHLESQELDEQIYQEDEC
Sequence of CRX (O43186 whole entry): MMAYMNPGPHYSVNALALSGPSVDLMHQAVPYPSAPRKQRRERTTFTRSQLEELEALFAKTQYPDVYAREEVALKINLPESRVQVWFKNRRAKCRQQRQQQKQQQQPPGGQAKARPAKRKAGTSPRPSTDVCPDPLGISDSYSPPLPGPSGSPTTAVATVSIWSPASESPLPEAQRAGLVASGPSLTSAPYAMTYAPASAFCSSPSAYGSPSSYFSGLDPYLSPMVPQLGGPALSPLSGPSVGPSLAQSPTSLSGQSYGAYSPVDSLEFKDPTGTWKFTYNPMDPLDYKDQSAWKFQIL
Sequence of ELF4 (Q99607 whole entry): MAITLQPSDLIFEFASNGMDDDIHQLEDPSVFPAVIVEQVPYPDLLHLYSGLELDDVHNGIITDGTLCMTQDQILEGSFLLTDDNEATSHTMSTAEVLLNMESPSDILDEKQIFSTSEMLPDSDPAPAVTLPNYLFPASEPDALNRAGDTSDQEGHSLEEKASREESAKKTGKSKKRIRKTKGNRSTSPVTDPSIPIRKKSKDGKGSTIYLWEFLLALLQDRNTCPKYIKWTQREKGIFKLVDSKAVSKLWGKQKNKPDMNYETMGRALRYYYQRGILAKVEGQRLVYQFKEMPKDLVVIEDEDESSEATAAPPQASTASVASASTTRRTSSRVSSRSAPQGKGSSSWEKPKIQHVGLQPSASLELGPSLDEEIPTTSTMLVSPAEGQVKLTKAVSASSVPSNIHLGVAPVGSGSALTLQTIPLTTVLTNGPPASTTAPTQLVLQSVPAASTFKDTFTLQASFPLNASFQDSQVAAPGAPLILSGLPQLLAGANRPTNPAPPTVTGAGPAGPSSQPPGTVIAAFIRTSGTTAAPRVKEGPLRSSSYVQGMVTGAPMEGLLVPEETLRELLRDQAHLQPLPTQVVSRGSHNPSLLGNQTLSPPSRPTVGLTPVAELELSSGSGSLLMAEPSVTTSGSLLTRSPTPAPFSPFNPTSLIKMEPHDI
Sequence of HSF1 (Q00613 whole entry): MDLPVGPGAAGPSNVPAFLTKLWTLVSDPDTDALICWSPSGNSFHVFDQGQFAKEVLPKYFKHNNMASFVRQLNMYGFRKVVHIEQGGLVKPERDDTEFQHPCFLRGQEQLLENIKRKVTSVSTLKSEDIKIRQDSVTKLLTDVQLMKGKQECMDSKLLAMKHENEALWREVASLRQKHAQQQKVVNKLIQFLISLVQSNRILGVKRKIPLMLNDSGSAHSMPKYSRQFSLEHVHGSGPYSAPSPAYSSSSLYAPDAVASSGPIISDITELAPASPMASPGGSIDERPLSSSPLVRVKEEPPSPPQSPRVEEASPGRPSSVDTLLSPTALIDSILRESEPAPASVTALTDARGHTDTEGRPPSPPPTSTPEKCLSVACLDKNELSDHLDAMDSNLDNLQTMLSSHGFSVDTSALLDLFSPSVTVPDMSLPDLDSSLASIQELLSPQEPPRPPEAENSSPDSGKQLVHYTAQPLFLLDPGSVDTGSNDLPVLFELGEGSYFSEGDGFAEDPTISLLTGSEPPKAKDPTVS
Sequence of ETV1 (P50549 whole entry): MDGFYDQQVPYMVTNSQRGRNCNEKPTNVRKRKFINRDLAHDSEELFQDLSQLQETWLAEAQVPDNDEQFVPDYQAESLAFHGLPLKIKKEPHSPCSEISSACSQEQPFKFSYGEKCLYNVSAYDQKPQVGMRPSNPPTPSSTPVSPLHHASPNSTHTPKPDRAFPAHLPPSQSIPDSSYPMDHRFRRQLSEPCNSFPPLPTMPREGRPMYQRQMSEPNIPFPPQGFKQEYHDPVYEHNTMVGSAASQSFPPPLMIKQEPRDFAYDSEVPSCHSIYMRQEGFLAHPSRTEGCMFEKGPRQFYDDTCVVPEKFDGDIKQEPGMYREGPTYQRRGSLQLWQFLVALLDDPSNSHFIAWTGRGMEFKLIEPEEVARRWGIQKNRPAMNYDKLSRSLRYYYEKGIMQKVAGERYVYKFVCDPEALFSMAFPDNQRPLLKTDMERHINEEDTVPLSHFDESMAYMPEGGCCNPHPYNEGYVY

How did the binding signal [1] turn out when GATTAT was run?
The binding signal was 1.01 fold enrichment (6-mer frequency, TF over GST control).

And the binding signal [2]?
Its binding signal is 1.03 fold enrichment (6-mer frequency, TF over GST control).

What about the binding signal [3] of the same sequence?
Its binding signal is 2.66 fold enrichment (6-mer frequency, TF over GST control).

And the binding signal [4]?
The binding signal was 1.09 fold enrichment (6-mer frequency, TF over GST control).

What about the binding signal [5] of the same sequence?
Its binding signal is 1.14 fold enrichment (6-mer frequency, TF over GST control).

And the binding signal [6]?
Its binding signal is 1.06 fold enrichment (6-mer frequency, TF over GST control).

And the binding signal [7]?
The binding signal was 1.07 fold enrichment (6-mer frequency, TF over GST control).

And the binding signal [8]?
The binding signal was 1.16 fold enrichment (6-mer frequency, TF over GST control).

What about the binding signal [9] of the same sequence?
The binding signal was 4.27 fold enrichment (6-mer frequency, TF over GST control).

What about the binding signal [10] of the same sequence?
The binding signal was 1.06 fold enrichment (6-mer frequency, TF over GST control).

What about the binding signal [11] of the same sequence?
The binding signal was 1.06 fold enrichment (6-mer frequency, TF over GST control).

And the binding signal [12]?
The binding signal was 1.11 fold enrichment (6-mer frequency, TF over GST control).

What about the binding signal [13] of the same sequence?
Its binding signal is 1.04 fold enrichment (6-mer frequency, TF over GST control).

And the binding signal [14]?
Its binding signal is 1.1 fold enrichment (6-mer frequency, TF over GST control).

What about the binding signal [15] of the same sequence?
The binding signal was 1.18 fold enrichment (6-mer frequency, TF over GST control).

And the binding signal [16]?
Its binding signal is 1.04 fold enrichment (6-mer frequency, TF over GST control).

And the binding signal [17]?
Its binding signal is 1.04 fold enrichment (6-mer frequency, TF over GST control).

What about the binding signal [18] of the same sequence?
Its binding signal is 1.12 fold enrichment (6-mer frequency, TF over GST control).
